Holding throughout (test): protein domain microarray probed with biotinylated miRNA; Domain array: 20 mM Tris-HCl pH 7.4, 200 mM KCl, 0.2 mM EDTA, 0.05% NP40, 2 ug/ul heparin, overnight 4 C. ORF array: PBS pH 7.0 with RNase inhibitor, 100 ng RNA; high values mean tight binding
Conditions in all cases: ssRNA

The target of assay [1] is T1, DAZ4 (Homo sapiens, UniProt Q86SG3).
T1 sequence: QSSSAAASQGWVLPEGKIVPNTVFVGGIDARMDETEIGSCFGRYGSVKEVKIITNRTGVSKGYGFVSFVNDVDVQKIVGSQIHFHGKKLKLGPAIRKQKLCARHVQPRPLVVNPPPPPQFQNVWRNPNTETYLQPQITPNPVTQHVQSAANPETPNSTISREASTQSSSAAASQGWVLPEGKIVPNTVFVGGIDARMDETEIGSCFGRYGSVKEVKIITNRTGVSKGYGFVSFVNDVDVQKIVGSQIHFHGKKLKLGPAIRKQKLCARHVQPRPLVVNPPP

The target in assay [2] is T2, hnRNP-M(1-2) (Homo sapiens, UniProt P52272).
T2 sequence: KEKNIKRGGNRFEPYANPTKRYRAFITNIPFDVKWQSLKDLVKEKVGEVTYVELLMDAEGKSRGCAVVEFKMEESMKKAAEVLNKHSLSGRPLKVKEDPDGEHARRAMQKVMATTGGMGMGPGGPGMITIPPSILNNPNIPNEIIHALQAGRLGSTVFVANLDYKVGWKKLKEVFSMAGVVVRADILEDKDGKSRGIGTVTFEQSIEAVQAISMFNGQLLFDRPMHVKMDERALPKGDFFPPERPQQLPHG

Assay [3] has as its target hnRNP-A3 (Homo sapiens, UniProt P51991).
Assay [4] has as its target T3, LARP7(2) (Homo sapiens, UniProt Q4G0J3).
T3 sequence: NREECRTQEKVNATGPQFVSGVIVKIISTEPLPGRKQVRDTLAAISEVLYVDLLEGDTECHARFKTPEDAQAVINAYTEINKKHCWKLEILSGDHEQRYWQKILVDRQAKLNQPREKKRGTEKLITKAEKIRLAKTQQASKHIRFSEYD

Assay [5] deals with eIF3-delta (Homo sapiens, UniProt O75821).
The target of assay [6] is T4, DAZ1 (Homo sapiens, UniProt Q9NQZ3).
T4 sequence: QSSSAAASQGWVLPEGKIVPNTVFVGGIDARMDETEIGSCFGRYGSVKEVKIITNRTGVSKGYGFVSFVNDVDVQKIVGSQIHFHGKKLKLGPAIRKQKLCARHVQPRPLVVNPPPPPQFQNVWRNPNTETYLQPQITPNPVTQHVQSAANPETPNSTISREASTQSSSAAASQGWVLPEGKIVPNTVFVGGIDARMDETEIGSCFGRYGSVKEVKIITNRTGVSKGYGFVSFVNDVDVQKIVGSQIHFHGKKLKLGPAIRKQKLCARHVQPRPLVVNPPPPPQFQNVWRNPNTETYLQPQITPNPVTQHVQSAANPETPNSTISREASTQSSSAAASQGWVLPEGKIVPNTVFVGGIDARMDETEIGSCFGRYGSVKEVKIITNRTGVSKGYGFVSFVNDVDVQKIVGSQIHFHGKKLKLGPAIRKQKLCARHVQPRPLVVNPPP

In assay [7] the target is G3BP-1 (Homo sapiens, UniProt Q13283).
In assay [8] the target is hnRNP-A1 (Homo sapiens, UniProt P09651).
Assay [9] concerns the target T5, hnRNP-R (Homo sapiens, UniProt O43390).
T5 sequence: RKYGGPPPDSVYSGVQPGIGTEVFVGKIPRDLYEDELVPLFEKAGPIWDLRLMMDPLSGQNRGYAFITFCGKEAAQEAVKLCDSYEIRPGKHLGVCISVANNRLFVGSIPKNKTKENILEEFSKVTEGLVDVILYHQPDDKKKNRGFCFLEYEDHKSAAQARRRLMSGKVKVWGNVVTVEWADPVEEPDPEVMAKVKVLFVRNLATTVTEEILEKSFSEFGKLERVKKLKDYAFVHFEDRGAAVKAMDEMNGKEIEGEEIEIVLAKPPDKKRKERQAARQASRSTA

Assay [10] has as its target T6, LKAP (Homo sapiens, UniProt Q9Y4F3).
T6 sequence: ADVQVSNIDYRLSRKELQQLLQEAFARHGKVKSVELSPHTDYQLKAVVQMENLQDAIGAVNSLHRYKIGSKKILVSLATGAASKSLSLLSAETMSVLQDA

Drawing on PMC11574364, this text covers binding signal for six sequences.

Sequence of hnRNP-A3 (P51991 15-225): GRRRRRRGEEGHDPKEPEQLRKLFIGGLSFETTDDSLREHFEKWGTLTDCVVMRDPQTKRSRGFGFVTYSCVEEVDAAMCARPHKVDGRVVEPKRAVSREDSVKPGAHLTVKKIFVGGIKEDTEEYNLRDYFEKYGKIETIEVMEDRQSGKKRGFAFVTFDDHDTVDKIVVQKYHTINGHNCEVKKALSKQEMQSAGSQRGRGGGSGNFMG
Sequence of eIF3-delta (O75821 220-320, stated change not applied): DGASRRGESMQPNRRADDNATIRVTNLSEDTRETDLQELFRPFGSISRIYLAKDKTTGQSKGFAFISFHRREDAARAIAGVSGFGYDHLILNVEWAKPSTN
Sequence of hnRNP-A1 (P09651 1-205): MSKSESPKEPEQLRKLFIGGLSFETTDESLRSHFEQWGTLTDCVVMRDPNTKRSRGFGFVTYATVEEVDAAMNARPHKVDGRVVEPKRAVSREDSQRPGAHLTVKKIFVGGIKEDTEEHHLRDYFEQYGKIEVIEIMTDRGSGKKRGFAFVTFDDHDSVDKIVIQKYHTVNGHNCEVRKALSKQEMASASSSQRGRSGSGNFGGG
Sequence of G3BP-1 (Q13283 320-435): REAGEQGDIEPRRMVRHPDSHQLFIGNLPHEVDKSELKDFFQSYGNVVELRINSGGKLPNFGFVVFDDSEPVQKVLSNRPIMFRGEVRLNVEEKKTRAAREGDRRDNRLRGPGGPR

For the sequence UAGCUUAUCAGACUGAUGUUGA, the binding signal was determined as 570 ± 34.9 fluorescence intensity in assay [1]; 584 ± 19 fluorescence intensity in assay [2]; 80.5 ± 23 fluorescence intensity in [3]; 66.2 ± 4.35 fluorescence intensity in assay [4]; 20.5 ± 2.47 fluorescence intensity in assay [5]; 550 ± 15.3 fluorescence intensity in assay [6]. The sequence further gave a binding signal in assay [7] of 219 ± 29.7 fluorescence intensity.
Turning to UGAGGUAGUAGGUUGUAUGGUU, the binding signal in [1] is 778 ± 25.6 fluorescence intensity; in assay [2], 1452 ± 3.71 fluorescence intensity; in [3] it was 1730 ± 33.6 fluorescence intensity; in assay [4] it was 511 ± 8.38 fluorescence intensity; in assay [8], 74.6 ± 1.05 fluorescence intensity; in [5], 262 ± 21.2 fluorescence intensity. Besides, the binding signal is 666 ± 24.3 fluorescence intensity in assay [9], 65.2 ± 2.55 fluorescence intensity in assay [10], 673 ± 9.53 fluorescence intensity in assay [6] and 1240 ± 13.5 fluorescence intensity in [7].
For CAGUGCAAUGAUGAAAGGGCAU, the binding signal amounted to 178.74 ± 0.0495 fluorescence intensity in assay [1]; 946.9 ± 2.02 fluorescence intensity in assay [2]; 1370 ± 25 fluorescence intensity in assay [3]; 288 ± 8.61 fluorescence intensity in [4]; 40.7 ± 3.35 fluorescence intensity in assay [8]; 113 ± 14 fluorescence intensity in [5]. The binding signal in assay [9] was found to be 113 ± 6.25 fluorescence intensity; in [10], 37.5 ± 1.56 fluorescence intensity; in assay [6], 153 ± 10.6 fluorescence intensity; in [7] it was 1860 ± 70.5 fluorescence intensity.
UGAGGUAGUAGGUUGUGUGGUU: the binding signal in assay [1] was 843.32 ± 0.516 fluorescence intensity; in assay [2], 1470 ± 31 fluorescence intensity; in assay [3] it was 1660 ± 31.6 fluorescence intensity; in [4], 632 ± 5.09 fluorescence intensity; in [8], 77.3 ± 27.2 fluorescence intensity; in assay [5] it was 338 ± 7.23 fluorescence intensity. Besides, the binding signal in assay [9] amounted to 693 ± 1.68 fluorescence intensity; in assay [10], 91.94 ± 0.665 fluorescence intensity; in [6], 709 ± 20.1 fluorescence intensity; in assay [7] it was 1380 ± 17 fluorescence intensity.
For the sequence UGAGGUAGUAGGUUGUAUAGUU, the binding signal came to 215 ± 41.8 fluorescence intensity in [1]; 581.3 ± 5.61 fluorescence intensity in assay [2]; 952 ± 63 fluorescence intensity in [3]; 179 ± 11.7 fluorescence intensity in [4]; 22 ± 6.92 fluorescence intensity in assay [8]; 80.4 ± 7.03 fluorescence intensity in [5]. In addition, the binding signal came out at 109 ± 5.8 fluorescence intensity in assay [9], 193 ± 22.1 fluorescence intensity in [6] and 286 ± 21.3 fluorescence intensity in assay [7].
As to AGAGGUAGUAGGUUGCAUAGUU, the binding signal was 934 ± 29.1 fluorescence intensity in assay [1]; 1710 ± 32.8 fluorescence intensity in [2]; 2440 ± 28.8 fluorescence intensity in assay [3]; 400 ± 39.4 fluorescence intensity in assay [4]; 62.9 ± 11.7 fluorescence intensity in assay [8]; 231 ± 8.61 fluorescence intensity in assay [5]. In addition, the binding signal came out at 362 ± 6.89 fluorescence intensity in assay [9], 41.4 ± 3.31 fluorescence intensity in assay [10], 814 ± 10.2 fluorescence intensity in assay [6] and 1220 ± 45.7 fluorescence intensity in [7].
